Laboratory results reported in paper PMC9911399, “Two distinct binding modes provide the RNA-binding protein RbFox with extraordinary sequence specificity”.
Positions count from the first letter of the chain named. The full ranking holds about 16,000 sequences; the median of “ka relative to ugcaugu” is about 0.0091, and the highest 2% start at about 0.032. Many of the other results were omitted from the sample, so the highest values are more common in it than they were.

T1: RBFOX1 RRM (Homo sapiens, UniProt Q9NWB1 109-208)
T1 sequence: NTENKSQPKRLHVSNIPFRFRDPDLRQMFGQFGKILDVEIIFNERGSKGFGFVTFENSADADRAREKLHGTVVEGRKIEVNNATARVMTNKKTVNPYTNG

B1: UCAAACU (DNA:RNA)
RNA: GGGAGACCGGAAUUCAGAUUGUCCUCAAACUUUAAAUCCCGUCGUAGCCACCA
DNA 1: CAATCTGAATTCCGGTCTCCC
DNA 2: TGGTGGCTACGACGGGATT
B2: AUUAGUA (DNA:RNA)
RNA: B1 RNA with U25A, C26U, A27U, A29G, C30U, U31A
DNA 1: CAATCTGAATTCCGGTCTCCC
DNA 2: TGGTGGCTACGACGGGATT
B3: CGGAAGU (DNA:RNA)
RNA: B1 RNA with U25C, C26G, A27G, C30G
DNA 1: CAATCTGAATTCCGGTCTCCC
DNA 2: TGGTGGCTACGACGGGATT
B4: UCUUCCA (DNA:RNA)
RNA: B1 RNA with A27U, A28U, A29C, U31A
DNA 1: CAATCTGAATTCCGGTCTCCC
DNA 2: TGGTGGCTACGACGGGATT
B5: CCGCCUG (DNA:RNA)
RNA: B1 RNA with U25C, A27G, A28C, A29C, C30U, U31G
DNA 1: CAATCTGAATTCCGGTCTCCC
DNA 2: TGGTGGCTACGACGGGATT
B6: CGCCUGC (DNA:RNA)
RNA: GGGAGACCGGAAUUCAGAUUGUCCCGCCUGCUUAAAUCCCGUCGUAGCCACCA
DNA 1: CAATCTGAATTCCGGTCTCCC
DNA 2: TGGTGGCTACGACGGGATT
B7: GCUGCUU (DNA:RNA)
RNA: B1 RNA with U25G, A27U, A28G, A29C, C30U
DNA 1: CAATCTGAATTCCGGTCTCCC
DNA 2: TGGTGGCTACGACGGGATT
B8: GCCUUGC (DNA:RNA)
RNA: B6 RNA with C25G, G26C, C28U
DNA 1: CAATCTGAATTCCGGTCTCCC
DNA 2: TGGTGGCTACGACGGGATT
B9: GCCCUGC (DNA:RNA)
RNA: B6 RNA with C25G, G26C
DNA 1: CAATCTGAATTCCGGTCTCCC
DNA 2: TGGTGGCTACGACGGGATT
B10: GCCUGUC (DNA:RNA)
RNA: B6 RNA with C25G, G26C, C28U, U29G, G30U
DNA 1: CAATCTGAATTCCGGTCTCCC
DNA 2: TGGTGGCTACGACGGGATT
B11: CGCCUUG (DNA:RNA)
RNA: B6 RNA with G30U, C31G
DNA 1: CAATCTGAATTCCGGTCTCCC
DNA 2: TGGTGGCTACGACGGGATT
B12: GCCUGUG (DNA:RNA)
RNA: B6 RNA with C25G, G26C, C28U, U29G, G30U, C31G
DNA 1: CAATCTGAATTCCGGTCTCCC
DNA 2: TGGTGGCTACGACGGGATT
B13: GCUUGCC (DNA:RNA)
RNA: B1 RNA with U25G, A27U, A28U, A29G, U31C
DNA 1: CAATCTGAATTCCGGTCTCCC
DNA 2: TGGTGGCTACGACGGGATT
B14: GCCCCUG (DNA:RNA)
RNA: B6 RNA with C25G, G26C, U29C, G30U, C31G
DNA 1: CAATCTGAATTCCGGTCTCCC
DNA 2: TGGTGGCTACGACGGGATT
B15: GCCUGCU (DNA:RNA)
RNA: B1 RNA with U25G, A27C, A28U, A29G
DNA 1: CAATCTGAATTCCGGTCTCCC
DNA 2: TGGTGGCTACGACGGGATT
B16: GCCCGCU (DNA:RNA)
RNA: B1 RNA with U25G, A27C, A28C, A29G
DNA 1: CAATCTGAATTCCGGTCTCCC
DNA 2: TGGTGGCTACGACGGGATT
B17: CAACUCA (DNA:RNA)
RNA: B6 RNA with G26A, C27A, G30C, C31A
DNA 1: CAATCTGAATTCCGGTCTCCC
DNA 2: TGGTGGCTACGACGGGATT
B18: GAUCAAG (DNA:RNA)
RNA: B6 RNA with C25G, G26A, C27U, U29A, G30A, C31G
DNA 1: CAATCTGAATTCCGGTCTCCC
DNA 2: TGGTGGCTACGACGGGATT
B19: CAUAUGA (DNA:RNA)
RNA: B6 RNA with G26A, C27U, C28A, C31A
DNA 1: CAATCTGAATTCCGGTCTCCC
DNA 2: TGGTGGCTACGACGGGATT
B20: ACAUCGA (DNA:RNA)
RNA: B1 RNA with U25A, A28U, A29C, C30G, U31A
DNA 1: CAATCTGAATTCCGGTCTCCC
DNA 2: TGGTGGCTACGACGGGATT
B21: AUUACAG (DNA:RNA)
RNA: B1 RNA with U25A, C26U, A27U, A29C, C30A, U31G
DNA 1: CAATCTGAATTCCGGTCTCCC
DNA 2: TGGTGGCTACGACGGGATT
B22: GUCGCUU (DNA:RNA)
RNA: B6 RNA with C25G, G26U, C28G, U29C, G30U, C31U
DNA 1: CAATCTGAATTCCGGTCTCCC
DNA 2: TGGTGGCTACGACGGGATT
B23: GCCUGCA (DNA:RNA)
RNA: B1 RNA with U25G, A27C, A28U, A29G, U31A
DNA 1: CAATCTGAATTCCGGTCTCCC
DNA 2: TGGTGGCTACGACGGGATT
B24: ACCUGCA (DNA:RNA)
RNA: B1 RNA with U25A, A27C, A28U, A29G, U31A
DNA 1: CAATCTGAATTCCGGTCTCCC
DNA 2: TGGTGGCTACGACGGGATT
B25: CGCUGCA (DNA:RNA)
RNA: B6 RNA with C28U, U29G, G30C, C31A
DNA 1: CAATCTGAATTCCGGTCTCCC
DNA 2: TGGTGGCTACGACGGGATT
B26: GCCUGCG (DNA:RNA)
RNA: B1 RNA with U25G, A27C, A28U, A29G, U31G
DNA 1: CAATCTGAATTCCGGTCTCCC
DNA 2: TGGTGGCTACGACGGGATT
B27: GCCUGCC (DNA:RNA)
RNA: B6 RNA with C25G, G26C, C28U, U29G, G30C
DNA 1: CAATCTGAATTCCGGTCTCCC
DNA 2: TGGTGGCTACGACGGGATT
B28: GUCCGCC (DNA:RNA)
RNA: B6 RNA with C25G, G26U, U29G, G30C
DNA 1: CAATCTGAATTCCGGTCTCCC
DNA 2: TGGTGGCTACGACGGGATT
B29: CUGUAGC (DNA:RNA)
RNA: B6 RNA with G26U, C27G, C28U, U29A
DNA 1: CAATCTGAATTCCGGTCTCCC
DNA 2: TGGTGGCTACGACGGGATT
B30: CGCACUC (DNA:RNA)
RNA: B6 RNA with C28A, U29C, G30U
DNA 1: CAATCTGAATTCCGGTCTCCC
DNA 2: TGGTGGCTACGACGGGATT
B31: AAGUAUU (DNA:RNA)
RNA: B1 RNA with U25A, C26A, A27G, A28U, C30U
DNA 1: CAATCTGAATTCCGGTCTCCC
DNA 2: TGGTGGCTACGACGGGATT

biological target: T1, RBFOX1 RRM; experiment: EMSA; HiTS-Eq, 1 nM pool, 10 min; buffer printed only for the single-RNA assays: 10 mM Tris pH 7.5, 150 mM NaCl, 3.4 mM EDTA, 0.001% NP-40, 30 C; conditions: tags: His6 N-terminal (pET28a); label: 5' 32P
Outline: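 Purified RbFox RRM, wild type or mutant, was incubated for 10 min in 50 µL with 1 nM of a 5′-radiolabelled RNA pool carrying 7 randomized nucleotides, whose flanks were annealed to DNA oligonucleotides, over a series of increasing protein concentrations. Unbound RNA was resolved on 8% native PAGE, cut out, reverse-transcribed, barcoded by PCR and sequenced on an Illumina HiSeq 2500. Relative association constants were derived from changes in read counts for each RNA species versus the control reaction and normalised to the cognate motif.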

| Binder | binding signal |
| --- | --- |
| B1 | 0.00177 KA relative to UGCAUGU |
| B2 | 0.00672 KA relative to UGCAUGU |
| B3 | 0.0236 KA relative to UGCAUGU |
| B4 | 0.00385 KA relative to UGCAUGU |
| B5 | 0.0178 KA relative to UGCAUGU |
| B6 | 0.0343 KA relative to UGCAUGU |
| B7 | 0.0216 KA relative to UGCAUGU |
| B8 | 0.0319 KA relative to UGCAUGU |
| B9 | 0.0133 KA relative to UGCAUGU |
| B10 | 0.0275 KA relative to UGCAUGU |
| B11 | 0.0242 KA relative to UGCAUGU |
| B12 | 0.034 KA relative to UGCAUGU |
| B13 | 0.0307 KA relative to UGCAUGU |
| B14 | 0.016 KA relative to UGCAUGU |
| B15 | 0.0359 KA relative to UGCAUGU |
| B16 | 0.0168 KA relative to UGCAUGU |

| Binder | binding signal |
| --- | --- |
| B17 | 0.0014 KA relative to UGCAUGU |
| B18 | 0.0079 KA relative to UGCAUGU |
| B19 | 0.00465 KA relative to UGCAUGU |
| B20 | 0.00224 KA relative to UGCAUGU |
| B21 | 0.0056 KA relative to UGCAUGU |
| B22 | 0.0147 KA relative to UGCAUGU |
| B23 | 0.0378 KA relative to UGCAUGU |
| B24 | 0.0144 KA relative to UGCAUGU |
| B25 | 0.0198 KA relative to UGCAUGU |
| B26 | 0.0321 KA relative to UGCAUGU |
| B27 | 0.0261 KA relative to UGCAUGU |
| B28 | 0.0105 KA relative to UGCAUGU |
| B29 | 0.0127 KA relative to UGCAUGU |
| B30 | 0.00942 KA relative to UGCAUGU |
| B31 | 0.0026 KA relative to UGCAUGU |
